# Measured values from PubChem BioAssay (EPA / NIEHS).
# Values joined by “and” are separate entries in the source; they are usually repeats but may differ in a detail not shown here. Identical values can stand only once. Inconclusive results are not listed. Some compounds were tested as several samples or in several runs, with calls that do not always agree. Active and inactive are the calls of the source. How the source made its calls, unless noted: active means hit-call score of the fitted dose curve at least 0.9, where 1 is the maximum; inconclusive means response in the unintended direction; inactive means score below 0.9.
# Experiments:
# [1] = target: Peroxisome proliferator-activated receptor gamma (Homo sapiens) (UniProt P37231); assay: NVS_NR_hPPARg: NovaScreen (NVS) Nuclear Receptor Binding Assay for human Peroxisome Proliferator-activated Receptor gamma (PPARg) (AID 2283370)
# Peroxisome proliferator-activated receptor gamma (Homo sapiens), sequence (P37231 whole entry, looked up): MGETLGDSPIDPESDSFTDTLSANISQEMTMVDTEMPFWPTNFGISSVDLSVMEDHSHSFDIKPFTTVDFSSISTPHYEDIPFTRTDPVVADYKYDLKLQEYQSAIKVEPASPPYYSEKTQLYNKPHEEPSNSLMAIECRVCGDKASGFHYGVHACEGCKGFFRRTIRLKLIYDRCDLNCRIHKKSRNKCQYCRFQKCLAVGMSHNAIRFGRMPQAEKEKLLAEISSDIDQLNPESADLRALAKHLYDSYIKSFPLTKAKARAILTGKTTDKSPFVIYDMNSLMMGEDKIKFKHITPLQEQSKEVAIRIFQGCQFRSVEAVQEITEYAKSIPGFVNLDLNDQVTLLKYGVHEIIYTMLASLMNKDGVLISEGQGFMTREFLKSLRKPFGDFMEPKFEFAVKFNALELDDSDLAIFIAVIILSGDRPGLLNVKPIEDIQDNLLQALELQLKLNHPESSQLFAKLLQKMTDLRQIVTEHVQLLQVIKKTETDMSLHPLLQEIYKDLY
# Method in brief: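 Extracted receptor protein, cell-free; compound incubated 2 h then fluorescence polarization read. Baseline: DMSO. Actives from 25 uM duplicate screen re-run across concentrations.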
# [2] = target: Estrogen receptor beta (Homo sapiens) (UniProt Q92731); assay: OT_ER_ERbERb_1440: Odyssey Thera (OT) 24-hour HEK293T Protein-Complementation Assay for Estrogen Receptor-beta/-beta Homodimer (AID 2283380);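 further: fluorescence gain from ER beta LBD homodimer complementation read by laser scanning cytometry; scored as signal increase over DMSO baseline for both agonists and antagonists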
# Estrogen receptor beta (Homo sapiens), sequence (Q92731 whole entry, looked up, the tested form may be a part): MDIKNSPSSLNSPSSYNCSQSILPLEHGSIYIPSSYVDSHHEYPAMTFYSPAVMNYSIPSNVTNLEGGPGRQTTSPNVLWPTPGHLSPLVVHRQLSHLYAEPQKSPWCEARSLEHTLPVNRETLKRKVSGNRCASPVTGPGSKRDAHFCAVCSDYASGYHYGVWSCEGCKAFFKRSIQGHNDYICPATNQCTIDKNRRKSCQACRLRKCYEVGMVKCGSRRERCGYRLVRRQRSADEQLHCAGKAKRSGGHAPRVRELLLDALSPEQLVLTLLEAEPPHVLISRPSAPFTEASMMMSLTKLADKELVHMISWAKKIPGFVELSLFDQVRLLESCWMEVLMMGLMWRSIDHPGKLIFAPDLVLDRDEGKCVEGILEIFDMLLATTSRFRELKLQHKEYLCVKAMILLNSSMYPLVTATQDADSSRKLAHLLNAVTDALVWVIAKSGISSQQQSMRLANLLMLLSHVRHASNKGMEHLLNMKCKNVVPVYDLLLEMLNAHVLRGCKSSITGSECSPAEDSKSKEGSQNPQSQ
# Method in brief: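 Fluorescence increase, nuclear for agonists or whole-cell for antagonists, relative to DMSO vehicle, quantified by laser scanning cytometer after fixation and Draq5 staining. Readout from 24 h treatment of HEK293T cells carrying complementation-paired ER beta LBD (aa 310-547).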
# [3] = target: Retinoic acid receptor RXR-alpha (Homo sapiens) (UniProt P19793); assay: OT_NURR1_NURR1RXRa_0480: Odyssey Thera (OT) 8-hour HEK293T Protein Complementation Assay for Nurr1/retinoid X receptor (RXR) (AID 2283385)
# Retinoic acid receptor RXR-alpha (Homo sapiens), sequence (P19793 whole entry, looked up, the tested form may be a part): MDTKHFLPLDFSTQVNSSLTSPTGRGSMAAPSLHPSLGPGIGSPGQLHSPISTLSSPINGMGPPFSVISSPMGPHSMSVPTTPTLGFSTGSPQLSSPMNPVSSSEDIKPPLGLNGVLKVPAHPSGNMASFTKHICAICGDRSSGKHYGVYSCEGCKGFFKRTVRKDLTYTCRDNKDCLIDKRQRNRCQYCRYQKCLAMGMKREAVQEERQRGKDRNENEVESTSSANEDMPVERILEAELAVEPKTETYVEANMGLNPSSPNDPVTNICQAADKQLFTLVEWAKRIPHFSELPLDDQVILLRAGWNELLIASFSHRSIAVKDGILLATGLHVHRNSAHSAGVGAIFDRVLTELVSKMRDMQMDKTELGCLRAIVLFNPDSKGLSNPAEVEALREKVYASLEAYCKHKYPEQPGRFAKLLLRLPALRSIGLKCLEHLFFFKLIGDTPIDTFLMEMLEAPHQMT
# Method in brief: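 Read-out: fluorescence from protein-fragment complementation between Nurr1 and RXRα in human HEK293T cells, 8 h after dosing. DMSO served as negative control; increased signal counted as activity.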
# [4] = target: Retinoic acid receptor RXR-alpha (Homo sapiens) (UniProt P19793); assay: OT_NURR1_NURR1RXRa_1440: Odyssey Thera (OT) 24-hour HEK293T Protein Complementation Assay for Nurr1/retinoid X receptor (RXR) (AID 2283386)
# Method in brief: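 Fluorescence PCA read-out; HEK293T; 24 h post-dose; bait/prey fused to reporter fragments; gain-of-signal fit vs DMSO negative control.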
# [5] = target: guinea pig Sigma Receptor, Non-selective Binding, SIGMAR1 (gene 100135589) (UniProt Q60492); assay: NVS_OR_gSIGMA_NonSelective: NovaScreen (NVS) Nuclear Receptor Binding Assay for guinea pig Sigma Receptor, Non-selective Binding (AID 2283367)
# guinea pig Sigma Receptor, Non-selective Binding, SIGMAR1 (gene 100135589), sequence (Q60492 whole entry, looked up): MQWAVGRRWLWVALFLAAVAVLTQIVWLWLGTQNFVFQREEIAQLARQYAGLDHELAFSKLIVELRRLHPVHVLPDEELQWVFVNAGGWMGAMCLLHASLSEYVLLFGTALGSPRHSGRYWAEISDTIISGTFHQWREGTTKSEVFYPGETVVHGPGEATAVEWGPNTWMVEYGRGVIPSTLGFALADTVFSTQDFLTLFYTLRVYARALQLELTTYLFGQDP
# Method in brief: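 Guinea pig brain membrane sigma sites were labelled with a radioligand, and bound radioactivity was counted after filtration 1 h post-dose. Compounds were screened at 25 uM in duplicate, then retested as concentration series when active.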
# [6] = target: human Norepinephrine Transporter (NET), SLC6A2 (gene 6530) (UniProt P23975); assay: NVS_TR_hNET: NovaScreen (NVS) Transporter Assay for human Norepinephrine Transporter (NET) (AID 2283377);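 further: cell-free membrane protein extracted from CHO cells expressing human NET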;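 on AC50: displacement of radioligand from human NET seen as loss of scintillation signal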
# human Norepinephrine Transporter (NET), SLC6A2 (gene 6530), sequence (P23975 whole entry, looked up): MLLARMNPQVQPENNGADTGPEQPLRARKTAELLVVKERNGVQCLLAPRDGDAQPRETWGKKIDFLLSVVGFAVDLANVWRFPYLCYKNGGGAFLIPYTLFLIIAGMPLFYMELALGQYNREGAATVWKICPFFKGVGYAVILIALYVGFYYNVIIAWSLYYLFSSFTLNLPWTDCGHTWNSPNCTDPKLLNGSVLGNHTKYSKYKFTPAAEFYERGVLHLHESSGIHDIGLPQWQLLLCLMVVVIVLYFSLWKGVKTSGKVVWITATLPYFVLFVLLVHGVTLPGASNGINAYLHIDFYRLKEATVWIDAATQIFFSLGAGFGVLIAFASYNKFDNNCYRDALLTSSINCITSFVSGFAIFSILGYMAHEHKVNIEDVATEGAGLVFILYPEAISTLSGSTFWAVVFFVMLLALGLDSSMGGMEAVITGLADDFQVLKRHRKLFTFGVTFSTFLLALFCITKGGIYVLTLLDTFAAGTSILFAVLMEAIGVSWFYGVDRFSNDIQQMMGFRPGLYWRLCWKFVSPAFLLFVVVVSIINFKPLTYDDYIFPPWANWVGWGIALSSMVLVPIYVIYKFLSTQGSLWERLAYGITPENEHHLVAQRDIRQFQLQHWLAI
# Method in brief: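 Single-concentration duplicate screen at 25 uM, then concentration-response for actives; displacement of specific radioligand from human NET in CHO membrane extracts, filter-based scintillation detection at 1 h relative to DMSO.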
# [7] = target: Bile acid receptor (Homo sapiens) (UniProt Q96RI1); assay: OT_FXR_FXRSRC1_1440: Odyssey Thera (OT) 24-hour HEK293T Protein-Complementation Assay for Farnesoid X receptor/SRC-1 Co-activator (AID 2283384)
# Bile acid receptor (Homo sapiens), sequence (Q96RI1 whole entry, looked up, the tested form may be a part): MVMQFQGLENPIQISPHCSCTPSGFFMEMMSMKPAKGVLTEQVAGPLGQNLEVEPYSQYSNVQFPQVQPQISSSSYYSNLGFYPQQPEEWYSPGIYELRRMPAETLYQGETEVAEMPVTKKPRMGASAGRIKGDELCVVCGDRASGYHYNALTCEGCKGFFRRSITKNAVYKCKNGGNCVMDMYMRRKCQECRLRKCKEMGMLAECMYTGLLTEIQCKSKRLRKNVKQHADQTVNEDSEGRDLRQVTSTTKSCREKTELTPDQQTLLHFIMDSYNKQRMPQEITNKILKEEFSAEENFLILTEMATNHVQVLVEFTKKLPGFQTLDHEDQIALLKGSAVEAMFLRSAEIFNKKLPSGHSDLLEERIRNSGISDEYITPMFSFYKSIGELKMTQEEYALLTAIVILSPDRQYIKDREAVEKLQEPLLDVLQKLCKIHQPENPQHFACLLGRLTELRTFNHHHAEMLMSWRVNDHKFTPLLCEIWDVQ
# Method in brief: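 Fluorescence readout, 24 h post-dose, HEK293T; FXR and SRC-1 fused to complementary reporter fragments, association reconstitutes signal. Positive-direction fit vs DMSO baseline.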
# [8] = target: Agonist Androgen Response Element (ARE), AR (gene 367) (UniProt P10275); assay: OT_AR_ARELUC_AG_1440: Odyssey Thera (OT) 24-hour CHO-K1 Luciferase Assay for Agonist Androgen Response Element (ARE) (AID 2283379)
# Agonist Androgen Response Element (ARE), AR (gene 367), sequence (P10275 whole entry, looked up): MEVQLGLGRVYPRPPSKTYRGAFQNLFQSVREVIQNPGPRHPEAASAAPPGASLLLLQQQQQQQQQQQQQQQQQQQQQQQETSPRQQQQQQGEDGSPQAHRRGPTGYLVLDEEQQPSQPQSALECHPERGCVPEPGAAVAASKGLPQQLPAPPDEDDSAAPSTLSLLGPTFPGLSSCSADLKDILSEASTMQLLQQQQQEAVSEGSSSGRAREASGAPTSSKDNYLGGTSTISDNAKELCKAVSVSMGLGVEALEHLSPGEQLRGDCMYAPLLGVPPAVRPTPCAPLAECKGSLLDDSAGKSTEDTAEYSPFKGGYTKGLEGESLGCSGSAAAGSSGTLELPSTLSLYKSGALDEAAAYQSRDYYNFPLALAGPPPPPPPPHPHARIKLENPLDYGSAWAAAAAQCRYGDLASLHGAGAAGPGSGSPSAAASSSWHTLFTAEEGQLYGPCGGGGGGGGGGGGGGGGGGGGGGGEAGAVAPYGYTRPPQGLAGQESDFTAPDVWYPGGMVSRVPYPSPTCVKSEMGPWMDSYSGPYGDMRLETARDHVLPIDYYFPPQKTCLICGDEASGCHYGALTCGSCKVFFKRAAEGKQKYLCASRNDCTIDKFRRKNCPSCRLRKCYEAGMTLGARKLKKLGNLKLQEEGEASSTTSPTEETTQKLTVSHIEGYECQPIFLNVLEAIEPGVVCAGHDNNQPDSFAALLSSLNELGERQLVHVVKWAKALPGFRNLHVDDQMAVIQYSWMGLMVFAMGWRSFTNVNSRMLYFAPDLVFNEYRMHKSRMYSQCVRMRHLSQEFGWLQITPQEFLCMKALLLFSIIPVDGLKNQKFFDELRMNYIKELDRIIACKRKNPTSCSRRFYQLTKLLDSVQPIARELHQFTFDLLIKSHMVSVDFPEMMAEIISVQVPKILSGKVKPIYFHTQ
# Method in brief: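 Readout: luciferase bioluminescence from CHO-K1 ARE-luc cells, measured 24 h post-dosing; agonism = increased mean luminescence vs DMSO controls, fitted in positive direction.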
# [9] = tested on: guinea pig Dopamine Transporter (DAT), gene 100714898; assay: NVS_TR_gDAT: NovaScreen (NVS) Transporter Assay for guinea pig Dopamine Transporter (DAT) (AID 2283369);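 further: active compounds lower bound radioligand signal relative to DMSO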
# Method in brief: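 Primary pass: duplicate wells at 25 uM, threshold e.g. 30% inhibition. Follow-up: singleton concentration-response, highest 50 uM. Radioligand binding on guinea pig striatal membranes, 2 h, filtration scintillation detection.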
# [10] = target: human Serotonin Transporter (SERT), SLC6A4 (gene 6532) (UniProt P31645); assay: NVS_TR_hSERT: NovaScreen (NVS) Transporter Assay for human Serotonin Transporter (SERT) (AID 2283372)
# Method in brief: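 Human platelet membrane preparation; displacement of radioligand from serotonin transporter measured after 1 h by filtration and scintillation counting. Single 25 uM duplicate screen, then concentration series for actives, with DMSO as negative baseline.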
# [11] = target: rat Serotonin Transporter (SERT), Slc6a4 (gene 25553) (UniProt P31652); assay: NVS_TR_rSERT: NovaScreen (NVS) Transporter Assay for rat Serotonin Transporter (SERT) (AID 2283375)
# rat Serotonin Transporter (SERT), Slc6a4 (gene 25553), sequence (P31652 whole entry, looked up): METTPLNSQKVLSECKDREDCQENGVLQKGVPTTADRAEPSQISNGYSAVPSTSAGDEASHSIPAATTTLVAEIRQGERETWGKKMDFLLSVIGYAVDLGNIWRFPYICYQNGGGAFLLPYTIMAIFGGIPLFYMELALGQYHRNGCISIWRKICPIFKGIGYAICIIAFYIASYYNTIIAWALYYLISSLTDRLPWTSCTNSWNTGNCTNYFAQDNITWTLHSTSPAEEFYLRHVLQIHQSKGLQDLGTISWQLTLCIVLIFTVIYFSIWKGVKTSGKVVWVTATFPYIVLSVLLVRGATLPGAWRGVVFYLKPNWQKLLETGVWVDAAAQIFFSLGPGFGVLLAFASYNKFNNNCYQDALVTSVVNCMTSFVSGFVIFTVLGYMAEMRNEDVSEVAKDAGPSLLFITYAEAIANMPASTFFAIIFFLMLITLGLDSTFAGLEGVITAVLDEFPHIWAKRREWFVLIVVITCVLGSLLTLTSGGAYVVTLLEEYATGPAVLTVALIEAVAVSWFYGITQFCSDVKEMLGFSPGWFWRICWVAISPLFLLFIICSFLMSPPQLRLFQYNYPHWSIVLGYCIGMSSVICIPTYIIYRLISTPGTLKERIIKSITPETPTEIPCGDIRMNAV
# Method in brief: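 Using rat forebrain membrane SERT, test chemicals compete with a radioligand for 1 hour, and bound counts are taken by filter-based scintillation. Screening starts at 25 uM in duplicate, followed by concentration series for actives.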
# [12] = target: Estrogen receptor (Homo sapiens) (UniProt P03372); assay: OT_ERa_GFPERaERE_0480: Odyssey Thera (OT) 8-hour HeLa Transcription Induction Assay for Estrogen Receptor (AID 2283381; active means hit-call score of the fitted dose curve at least 0.9, where 1 is the maximum; inactive means score below 0.9)
# Estrogen receptor (Homo sapiens), sequence (P03372 whole entry, looked up): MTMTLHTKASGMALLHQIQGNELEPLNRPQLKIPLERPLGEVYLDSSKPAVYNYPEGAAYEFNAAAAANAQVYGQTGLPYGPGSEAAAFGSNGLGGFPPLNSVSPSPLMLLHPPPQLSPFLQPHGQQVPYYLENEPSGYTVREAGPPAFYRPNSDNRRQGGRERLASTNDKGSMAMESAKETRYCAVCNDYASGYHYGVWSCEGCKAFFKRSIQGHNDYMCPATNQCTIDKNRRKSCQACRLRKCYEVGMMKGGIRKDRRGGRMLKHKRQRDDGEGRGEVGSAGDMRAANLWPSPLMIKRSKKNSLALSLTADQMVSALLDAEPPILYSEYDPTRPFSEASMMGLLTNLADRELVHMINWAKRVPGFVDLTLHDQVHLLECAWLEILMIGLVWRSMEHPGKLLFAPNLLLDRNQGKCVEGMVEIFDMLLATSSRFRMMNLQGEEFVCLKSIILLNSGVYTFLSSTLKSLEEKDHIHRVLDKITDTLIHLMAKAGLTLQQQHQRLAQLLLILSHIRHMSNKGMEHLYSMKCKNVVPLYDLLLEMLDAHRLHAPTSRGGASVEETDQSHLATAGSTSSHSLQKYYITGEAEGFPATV
# Method in brief: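 GFP-ERE reporter, HeLa, 8 h exposure. Readout: fluorescence microscopy, high-content image analysis. Fit direction positive vs DMSO negative control.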
# [13] = target: Estrogen receptor (Homo sapiens) (UniProt P03372); assay: OT_ERa_GFPERaERE_0120: Odyssey Thera (OT) 2-hour HeLa Transcription Induction Assay for Estrogen Receptor (AID 2283382)
# Method in brief: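 Fluorescence microscopy read-out: inducible fluorescent protein reporter in HeLa cells, imaged 2 h post-dose. Signal increase over DMSO negative control fitted as single primary endpoint via high content image analysis.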
# [14] = target: human Adenosine Transporter (Adot), SLC29A1 (gene 2030) (UniProt Q99808); assay: NVS_TR_hAdoT: NovaScreen (NVS) Transporter Assay for human Adenosine Transporter (Adot) (AID 2283368)
# Method in brief: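 Binding displacement on U937 extracted protein, read 1 h post-dose by filtration and scintillation counting. Primary duplicate test at 25 uM, then singleton concentration series with 50 uM top; DMSO baseline.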
# [15] = tested on: rat Norepinephrine Transporter (NET), gene 83511; assay: NVS_TR_rNET: NovaScreen (NVS) Transporter Assay for rat Norepinephrine Transporter (NET) (AID 2283373)
# Method in brief: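 Competitive radioligand displacement at the rat NET using forebrain membrane preparations, 1 h incubation, filter-based scintillation readout. Primary testing in duplicate at a single 25 uM concentration; confirmed actives retested across concentrations.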
smiles,measurement,setting,value
Clc1nc(Cl)c(Cl)c(Cl)c1Cl,outcome,[1],inactive
same,outcome,[2],inactive
same,outcome,[3],inactive
same,outcome,[4],inactive
CC(C)CCCCCCCOC(=O)CCCCC(=O)OCCCCCCCC(C)C,outcome,[5],inactive
same,outcome,[6],inactive
same,outcome,[7],inactive
same,outcome,[4],inactive
CC(C)=CCC/C(C)=C\CO,outcome,[1],inactive
same,outcome,[8],inactive
same,outcome,[7],inactive
same,outcome,[3],inactive
same,outcome,[4],inactive
CC(C)(O)c1coc(S(=O)(=O)NC(=O)Nc2c3c(cc4c2CCC4)CCC3)c1,outcome,[1],inactive
same,outcome,[2],inactive
same,outcome,[4],inactive
CCCCC(CC)COC(=O)c1ccc(C(=O)OCC(CC)CCCC)cc1 (stereo not given),outcome,[1],inactive
same,outcome,[8],inactive
same,outcome,[4],inactive
CN(C)c1ccc(N=NS(=O)(=O)O)cc1,AC50,[9],27.1 µM (active)
same,outcome,[8],inactive
CCCN(C1CCN(C(=O)C2CCNCC2)CC1)[C@@H]1CCc2ccc(OC)cc2C1,AC50,[5],7.69 µM (active)
same,AC50,[10],10.3 µM (active)
same,AC50,[11],3.7 µM (active)
same,outcome,[8],inactive
same,AC50,[2],59.7 µM (active)
same,AC50,[4],64.8 µM (active)
O=C(NS(=O)(=O)/C=C/c1ccccc1)c1ccc(F)cc1Cl,AC50,[1],39.6 µM (active)
same,outcome,[2],inactive
same,outcome,[12],inactive
same,outcome,[13],inactive
same,AC50,[4],15.2 µM (active)
CC(C)=CCC/C(C)=C/CO,outcome,[1],inactive
same,outcome,[8],inactive
same,outcome,[4],inactive
Cc1c(-c2cccnc2)c2ccccc2n1CCCCC(=O)O,outcome,[1],inactive
same,outcome,[2],inactive
same,outcome,[7],inactive
same,outcome,[3],inactive
O=C(O)CCN(C1(C(=O)NO)CCCC1)S(=O)(=O)c1ccc(Oc2ccc(F)cc2)cc1,outcome,[5],inactive
same,outcome,[2],inactive
same,outcome,[4],inactive
Cc1ccc(C)c(O)c1,AC50,[5],8.63 µM (active)
same,outcome,[7],inactive
same,outcome,[3],inactive
same,outcome,[4],inactive
Fc1ccccc1[C@@H](F)COC1CCC(Nc2ncnc3[nH]ncc23)CC1 (stereo not given in full),AC50,[14],5.08 µM (active)
same,AC50,[11],2.48 µM (active)
same,outcome,[8],inactive
same,outcome,[2],inactive
same,outcome,[3],inactive
COC(=O)c1c(Cl)c(Cl)c(C(=O)OC)c(Cl)c1Cl,outcome,[1],inactive
same,outcome,[2],inactive
same,outcome,[12],inactive
same,outcome,[13],inactive
same,outcome,[7],inactive
same,outcome,[4],inactive
C=CC(=C)CCC=C(C)C,outcome,[1],inactive
same,outcome,[2],inactive
same,outcome,[12],inactive
same,outcome,[13],inactive
same,outcome,[3],inactive
same,outcome,[4],inactive
CNCc1ccc(NC(=O)c2c[nH]c3c2C(=O)CCC3)cc1,AC50,[1],5.18 µM (active)
same,AC50,[11],25 µM (active)
same,outcome,[2],inactive
same,outcome,[3],inactive
same,outcome,[4],inactive
COc1ccc(/C=C/S(=O)(=O)NC(=O)c2ccc(C)cc2Cl)cc1,AC50,[1],41.3 µM (active)
same,outcome,[2],inactive
same,AC50,[7],7.84 µM (active)
same,AC50,[3],24 µM (active)
same,AC50,[4],29 µM (active)
CC/C(=C\C(=N/O)C(N)=O)C(C)[N+](=O)[O-] (stereo not given),outcome,[1],inactive
same,outcome,[2],inactive
same,outcome,[12],inactive
same,outcome,[13],inactive
same,AC50,[3],31.6 µM (active)
same,outcome,[4],inactive
O=c1[nH]c2ccc(S(=O)CCN3CCC(Cc4ccc(F)cc4)CC3)cc2o1 (stereo not given),AC50,[5],0.339 µM (active)
same,AC50,[9],6.75 µM (active)
same,outcome,[1],inactive
same,AC50,[11],0.403 µM (active)
same,AC50,[6],2.28 µM (active)
same,outcome,[2],inactive
same,outcome,[12],inactive
same,outcome,[13],inactive
same,outcome,[3],inactive
same,outcome,[4],inactive
CCOC(=O)COc1ccc2c(c1)CC(NCC(O)c1cccc(Cl)c1)CC2 (stereo not given),outcome,[5],inactive
same,AC50,[9],10.6 µM (active)
same,outcome,[10],inactive
same,outcome,[15],inactive
same,AC50,[11],4.63 µM (active)
same,AC50,[6],0.312 µM (active)
same,AC50,[12],69.3 µM (active)
same,outcome,[13],inactive
same,AC50,[4],10.7 µM (active) and 10.3 µM (active)
CC(C)=CCCC(C)CCO (stereo not given),outcome,[1],inactive
same,outcome,[8],inactive
same,outcome,[2],inactive
same,outcome,[12],inactive
same,outcome,[13],inactive
same,AC50,[3],90.2 µM (active)
same,outcome,[3],inactive
same,outcome,[4],inactive
O=C(O)CC(O)C(=O)O (stereo not given),AC50,[5],14.8 µM (active)
same,AC50,[9],5.6 µM (active)
same,outcome,[2],inactive
same,outcome,[4],inactive
